The panel holds about 79,000 compounds, 15% with a hit somewhere; the sample as a whole holds those more often. Values without a mark were called inactive. Active and inactive are the calls of the source. Cut-off read from the data, not from the text of the source: active = growth inhibition above about 70%; inactive = the rest.
How the values were obtained:
[1] = NCI Yeast Anticancer Drug Screen. Data for the rad50 strain (AID 155);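 note: 0% = growth of vehicle-only cultures of the same strain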; details: S. cerevisiae rad50 strain growth inhibition, active compounds read high
Procedure, shortened: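 Genetically altered yeast (DNA repair pathway); compound treatment; growth inhibition vs vehicle ctrl.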

[2] = NCI Yeast Anticancer Drug Screen. Data for the mec2-1 strain (AID 157); details: S. cerevisiae mec2-1 strain, active compounds read high
Procedure, shortened: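 Readout is yeast growth inhibition, normalised to vehicle-treated controls, in the mec2-1 strain exposed to compound.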

[3] = NCI Yeast Anticancer Drug Screen. Data for the sgs1 mgt1 strain (AID 161);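 note: 0% = growth of cultures given vehicle only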; details: S. cerevisiae sgs1 mgt1 strain, active compounds read high
Procedure, shortened: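 Percent growth inhibition was derived by comparing compound-exposed mutant yeast with vehicle-exposed cultures. The strain carries alterations in DNA damage repair.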

[4] = NCI Yeast Anticancer Drug Screen. Data for the cln2 rad14 strain (AID 165);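 note: 0% = growth equal to vehicle treated cultures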; details: S. cerevisiae cln2 rad14 strain, active compounds read high
Procedure, shortened: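 Relative to vehicle controls, growth inhibition of compound-treated cln2 rad14 yeast was recorded.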

[5] = NCI Yeast Anticancer Drug Screen. Data for the bub3 strain (AID 167); details: S. cerevisiae bub3 mutant strain, active compounds read high
Procedure, shortened: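 Yeast carrying a defined mutation is treated with each compound, and growth is compared with that of vehicle-exposed cells to give inhibition.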

[6] = NCI Yeast Anticancer Drug Screen. Data for the mlh1 rad18 strain (AID 175); details: S. cerevisiae mlh1 rad18 strain growth inhibition, active compounds read high
Procedure, shortened: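 Test agents were incubated with a yeast strain of defined genotype (DNA damage repair defect). Inhibition of growth was derived by comparison with vehicle-exposed cultures.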

[7] = at 5.0 µM (retest, dose inferred, filed as 0.5)
[8] = at 50.0 µM (retest, dose inferred, filed as 5.0)

SMILES | growth inhibition [1, 7] | growth inhibition [1, 8] | growth inhibition ([1]; at 50.0 µM) | growth inhibition [2, 7] | growth inhibition [2, 8] | growth inhibition ([2]; at 50.0 µM) | growth inhibition [3, 7] | growth inhibition [3, 8] | growth inhibition ([3]; at 50.0 µM) | growth inhibition [4, 7] | growth inhibition [4, 8] | growth inhibition ([4]; at 50.0 µM) | growth inhibition [5, 7] | growth inhibition [5, 8] | growth inhibition ([5]; at 50.0 µM) | growth inhibition [6, 7] | growth inhibition [6, 8] | growth inhibition ([6]; at 50.0 µM)
c1ccc(Nc2nnc3nc(-c4ccccc4)c(-c4ccccc4)nn23)cc1 | 12% | 60% | 65.2% | 12% | 82% (active) | 55.1% | 19% | 91% (active) | 91.5% (active) | -1% | 41% | 33% | 6% | 39% | 36.1% | 5% | 84% (active) | 70.1% (active)
C/C(=N/NC(=S)Nc1cccc(Cl)c1)c1ccccn1 | 78% (active) | 97% (active) | 79% (active) | 91% (active) | 97% (active) | 86.7% (active) | 85% (active) | 97% (active) | 87% (active) | 81% (active) | 96% (active) | 88.2% (active) | 82% (active) | 96% (active) | 90% (active) | 91% (active) | 97% (active) | 90.1% (active)
COc1cc(C2CC(=O)c3ccccc3O2)ccc1O (configuration not stated) | 0% | 98% (active) | 89% (active) | 10% | 99% (active) | 92.7% (active) | 17% | 98% (active) | 92.2% (active) | -16% | 97% (active) | 88.7% (active) | 26% | 97% (active) | 90.7% (active) | 15% | 98% (active) | 89.5% (active)
NC1CCCCC1N.O=S(=O)([O-])CCCN1CCOCC1.O=S(=O)([O-])CCCN1CCOCC1.[Pt+4] | -12% | 89% (active) | 99% (active) | -6% | 73% (active) | 98.9% (active) | 0% | 87% (active) | 99% (active) | -14% | 58% | 99% (active) | 10% | 92% (active) | 98.6% (active) | 20% | 98% (active) | 99.2% (active)
O=C1/C(=C/c2ccc([N+](=O)[O-])cc2)Sc2scc(-c3cccc([N+](=O)[O-])c3)[n+]21 | 69% | 98% (active) | 83.5% (active) | 69% | 98% (active) | 89.5% (active) | 96% (active) | 99% (active) | 90.6% (active) | 53% | 98% (active) | 90.6% (active) | 99% (active) | 99% (active) | 87% (active) | 51% | 99% (active) | 91.1% (active)
COc1ccc(/C(=N/NC(N)=O)C(c2ccc(OC)cc2)C2C(=O)Oc3ccccc32)cc1 (configuration not stated) | -7% | 88% (active) | 98.2% (active) | -59% | 96% (active) | 99% (active) | -4% | 86% (active) | 98.6% (active) | 0% | 77% (active) | 88.8% (active) | 0% | 83% (active) | 99.2% (active) | -2% | 95% (active) | 98.4% (active)
O/N=C(/CCc1ccccc1Cl)c1ccccc1 | 3% | 34% | 94% (active) | -5% | 55% | 93.6% (active) | 3% | 75% (active) | 96.3% (active) | -2% | 41% | 90.1% (active) | 6% | 61% | 87.2% (active) | 1% | 80% (active) | 93.3% (active)
C/C(=N\NC(=S)N1CCN(C2CCCCCC2)CC1)c1ccccn1 | -4% | 99% (active) | 50.5% | -6% | 99% (active) | 65.3% | -4% | 99% (active) | 26.1% | 8% | 99% (active) | 42% | -17% | 99% (active) | 19.4% | 14% | 99% (active) | 40%
C=C(c1ccccc1)[P+](c1ccccc1)(c1ccccc1)c1ccccc1 | 97% (active) | 99% (active) | 99.2% (active) | 99% (active) | 100% (active) | 99.6% (active) | 99% (active) | 99% (active) | 99.5% (active) | 97% (active) | 99% (active) | 99% (active) | 92% (active) | 99% (active) | 99% (active) | 98% (active) | 99% (active) | 99.5% (active)
COc1ccccc1CN1CCCN(Cc2ccccc2OC)C1c1cc(Cl)cc(Cl)c1O | 16% | 93% (active) | 69.2% | 11% | 100% (active) | 15.3% | 19% | 99% (active) | 97.5% (active) | -2% | 97% (active) | 6.2% | 4% | 98% (active) | 9.3% | 52% | 99% (active) | 78.6% (active)
COc1ccc(/C=C/c2ccnc3ccccc23)cc1OC | 17% | 96% (active) | 86.4% (active) | 2% | 97% (active) | 90.9% (active) | 9% | 98% (active) | 87.9% (active) | 6% | 89% (active) | 83.7% (active) | -8% | 98% (active) | 82.5% (active) | 11% | 96% (active) | 84.9% (active)
O=S(=O)(ON=C1C=CC(=NOS(=O)(=O)c2ccccc2)C=C1)c1ccccc1 | 27% | 44% | 95.2% (active) | 6% | 55% | 94% (active) | 21% | 48% | 95% (active) | 16% | 54% | 94.1% (active) | 14% | 54% | 96.7% (active) | 48% | 76% (active) | 96% (active)
CSc1nc(NC2OC(CO)C(O)C(O)C2O)c(Cl)c(=O)[nH]1 (configuration not stated) | -1% | -1% | 42.1% | 0% | -1% | 4.45% | -2% | 0% | 12.4% | 1% | -2% | -3.85% | -1% | 4% | -1.4% | 2% | -1% | 1.05%
CNCC(O)c1cccc(O)c1 (configuration not stated) | 7% | 11% | 74.9% (active) | 2% | -9% | 14.8% | 2% | -7% | 45% | 8% | -12% | 19% | 0% | -18% | 21.2% | 1% | -5% | 31%
CCC(C)(C)c1cc(Br)c(NS(=O)(=O)c2ccc(NC(C)=O)cc2)c(Br)c1 | 5% | 80% (active) | -6.75% | 13% | 65% | 8.05% | -9% | 35% | -0.45% | 9% | 78% (active) | 6.85% | -3% | 62% | 6.5% | 8% | 42% | 20.5%
CCCCN1CSC(=S)N(Cc2ccccc2)C1 | 2% | 38% | 32.8% | 3% | 3% | -21.7% | 13% | 30% | 10.3% | 30% | 25% | -41.1% | 5% | 38% | 23.8% | -10% | 38% | 31.4%
O=C1NC(O)c2cccc(Cl)c2O1 (configuration not stated) | 52% | 99% (active) | 88.8% (active) | 22% | 99% (active) | 92.2% (active) | 17% | 99% (active) | 83.3% (active) | 5% | 99% (active) | 97.8% (active) | 15% | 98% (active) | 94.8% (active) | 28% | 99% (active) | 98.3% (active)
CCc1c(O)sc2c(c1=O)C(=NCC(C)C)CC(C)(C)N2 | -5% | 5% | 40.3% | 15% | 34% | 24.1% | 9% | -4% | 34.1% | -14% | -7% | 27.4% | 2% | 4% | 10.8% | -12% | -6% | 53.9%
C[C@]12CC[C@H](O)C[C@@H]1CC[C@@H]1[C@@H]2CC[C@]2(C)[C@@H](c3cc(C(F)(F)F)n[nH]3)CC[C@@H]12 | 12% | 94% (active) | 89.8% (active) | 3% | 86% (active) | 61.6% | 10% | 90% (active) | 63% | 7% | 92% (active) | 68.9% | -3% | 85% (active) | 84.3% (active) | 12% | 96% (active) | 88.7% (active)

Reference: PubChem BioAssay (NCI)
